# Reference: PMC7826789 (International Journal of Molecular Sciences, 2021)
# Tested on: ALK(L1196M)
# Details: Compound Concentration (nM):1000
# 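Note: KINOMEscan scanMAX binding as percent activity remaining versus control; lower means stronger binding.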
row,SMILES,Percent Control [%]
1,Cl.O=C(Nc1ccc(Oc2ccc3[nH]c(NC(=O)c4ccco4)nc3c2)cc1)Nc1cc(C(F)(F)F)ccc1F [GW683134A],92
2,O=C(Nc1n[nH]c2nc(-c3ccc(O)cc3)c(Br)cc12)C1CC1 [SB-725317],87
3,COc1cc2ncnc(Nc3ccc4c(cnn4Cc4ccccc4)c3)c2cc1OC.Cl [GW282449A],100
4,CN(C)CCNC(=O)Nc1ccc(N(C)c2ccnc(Nc3ccc(CS(C)(=O)=O)cc3)n2)cc1.Cl [GW830900A],85
5,CC1=C(C(=O)Nc2ccc3[nH]ncc3c2)C(c2ccc(Cl)c(Cl)c2)CC(=O)N1 (centres unmarked) [GSK299115A],100
6,COc1ccc(COc2ccc(Cc3cnc(N)nc3N)cc2OC)cc1 [GW632580X],87
7,CCS(=O)(=O)c1ccc(OC)c(Nc2ncc(-c3cccc(F)c3)o2)c1 [GW621970X],97
8,COc1cc(/C=N/Nc2ncnc3[nH]ncc23)ccc1O [GW578748X],75
9,C/C(Nc1ccc(S(N)(=O)=O)cc1)=C1/C(=O)Nc2ccccc21 [GW335962X],60
10,CN1CCN(C(=O)c2ccc(NC(=O)Nc3ccc(N(C)c4ccnc(Nc5ccc(CS(C)(=O)=O)cc5)n4)cc3)cc2)CC1.Cl [GW830263A],83
11,CC1=C(C(=O)Nc2ccc3[nH]ncc3c2)C(c2ccc3ccccc3c2)CC(=O)N1 (centres unmarked) [GSK270822A],77
12,COc1ccc2cc(-c3c(-c4ccncc4)nc(-c4ccc(S(C)(=O)=O)cc4C)n3C)ccc2c1 [SB-633825],73
13,COc1ccccc1-c1cc(/C=C2\C(=O)Nc3ncc(Br)cc32)cc(Br)c1O [GW442130X],100
14,NS(=O)(=O)c1ccc(N/N=C2\C(=O)Nc3ccc(C(=O)NCc4ccncc4)cc32)cc1 [GW300657X],82
15,Cl.O=C(O[C@H]1CN[C@H](C#Cc2cc3ncnc(Nc4ccc5c(cnn5Cc5ccccc5)c4)c3s2)C1)N1CCOCC1 [GSK200398A],88
16,Cl.O=S1CCN(Cc2ccc(-c3ccc4ncnc(Nc5ccc(OCc6ccccc6)c(F)c5)c4c3)o2)CC1 [GW576924A],100

row,SMILES,Percent Control [%]
1,Cl.c1ccc(Cc2nc3ccc(Nc4ncnc5ccccc45)cc3[nH]2)cc1 [GR269666A],100
2,COc1cccc(-c2c[nH]c3c(N/N=C/c4ccncc4)ncnc23)c1 [GW814408X],99
3,Cl.O=C(Nc1ccc(Oc2ccc3[nH]c(NC(=O)c4ccccc4)nc3c2)cc1)Nc1cc(C(F)(F)F)ccc1F [GW709042A],92
4,CCn1c(-c2nonc2N)nc2c(C#CC(C)(C)O)nc(OCCNC)cc21.Cl [GSK949675],100
5,CN(C)c1cc2c(Nc3ccc4c(cnn4Cc4ccccc4)c3)ncnc2cn1 [GW282974X],94
6,C[C@@H](Oc1cc(-n2cnc3ccc(OC4CCN(C)CC4)cc32)sc1C(N)=O)c1ccccc1Cl [GSK579289A],81
7,CCc1ccc(Oc2nccc(-c3c(-c4ccc(F)cc4)ncn3C3CCNCC3)n2)cc1 [SB-242719],98
8,NS(=O)(=O)c1ccc(N/N=C2\C(=O)Nc3ccc(-c4cnco4)cc32)cc1 [GW276655],100
9,COc1cc(C)c(N(C)C(=O)CN(C)C)cc1Nc1nc(Nc2cccc(F)c2C(N)=O)c2cc[nH]c2n1 [GSK2219385],13
10,COc1ccc2[nH]c3c4[nH]c5ccc(OC)cc5c4c4c(c3c2c1)C(=O)NC4=O [GW296115X],70
11,COc1cc(C=NNc2ncnc3c2cnn3-c2ccccc2)ccc1O [GW513184X],100
12,NS(=O)(=O)c1ccc(N/N=C2\C(=O)Nc3ccc(Cl)cc32)cc1 [GW280670X],100
13,COc1cc(N2CCN(C(C)C)CC2)ccc1Nc1nc(Nc2ccc(F)cc2C(=O)NC[C@@H](O)CO)c2cc[nH]c2n1 [GSK1392956A],1.1
14,Cc1cc(O)cc(C)c1/C=C/c1cncc(C(N)=O)c1 [GW435821X],88
15,COC(=O)Nc1nc2ccc(Oc3ccc(NC(=O)Nc4cc(C(F)(F)F)ccc4F)cc3)cc2s1.Cl [GW693917A],87
16,CC(C)COC(=O)c1ccc2c(c1)/C(=C/Nc1ccc(S(N)(=O)=O)cc1)C(=O)N2 [GW416981X],94
